Measurements reported in PubChem BioAssay (NCATS).
Where “and” joins values, the source holds several entries; their conditions need not be identical. Equal values may be shown once. Inconclusive results are not listed. Where a call stands in place of a potency, no number is given. Calls of active or inactive are those of the source. Calls follow the shape of the dose curve; as a rule, active = well fitted curve in the direction sought with a large enough effect; inconclusive = small, poorly fitted or top-dose-only effect, or another doubt; inactive = no such curve, though single readings can be large; an effect the other way counts as inactive or inconclusive.

Assays:
[1] = qHTS of pediatric cancer cell lines to identify multiple opportunities for drug repurposing: Primary screen for SK-N-MC cells (AID 1347093); also: potency is read from the fitted curve at half-maximal effect
Summary of the method: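 Metabolically active cells were quantified by ATP-dependent luminescence (CellTiter-Glo, 15 min at room temperature) following 48 h treatment. Cells had been plated at 500-1,000 per well and settled for 5 h beforehand.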

[2] = qHTS of pediatric cancer cell lines to identify multiple opportunities for drug repurposing: Primary screen for BT-37 cells (AID 1347094); also: potency is read from the fitted curve at half-maximal effect
Summary of the method: (§1)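 Luminescence from CellTiter-Glo served as readout of metabolically active cells after 48 h compound exposure. Titrations: MIPE 11-point, from 0.78 nM; NPC 8-point, from 0.59 nM (final). Concentration-response curves came straight from the primary screen.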

[3] = qHTS of pediatric cancer cell lines to identify multiple opportunities for drug repurposing: Primary screen for NB-EBc1 cells (AID 1347095); also: potency is read from the fitted curve at half-maximal effect
Summary of the method: as §1

[4] = qHTS of pediatric cancer cell lines to identify multiple opportunities for drug repurposing: Primary screen for U-2 OS cells (AID 1347096); also: nearly all actives have a fitted effect of over 50% in size
Summary of the method: (§2)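 Cells (500-1,000/well) rested 5 h, then received compounds for 48 h; metabolically active cells were measured by CellTiter-Glo luminescence. Final concentrations spanned up to 46 µM (MIPE, 11-point) or 0.59 nM-46 µM (NPC, 8-point) in primary screens, 11-point in follow-ups.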

[5] = qHTS of pediatric cancer cell lines to identify multiple opportunities for drug repurposing: Primary screen for Saos-2 cells (AID 1347097); also: nearly all actives have a fitted effect of over 40% in size; also: potency is read from the fitted curve at half-maximal effect
Summary of the method: as §1

[6] = qHTS of pediatric cancer cell lines to identify multiple opportunities for drug repurposing: Primary screen for LAN-5 cells (AID 1347100); also: potency is read from the fitted curve at half-maximal effect
Summary of the method: as §2

[7] = qHTS of pediatric cancer cell lines to identify multiple opportunities for drug repurposing: Primary screen for BT-12 cells (AID 1347101); also: nearly all actives have a fitted effect of over 25% in size; also: potency is read from the fitted curve at half-maximal effect
Summary of the method: as §2

[8] = qHTS of pediatric cancer cell lines to identify multiple opportunities for drug repurposing: Primary screen for Rh18 cells (AID 1347102); also: nearly all actives have a fitted effect of over 65% in size; also: potency is read from the fitted curve at half-maximal effect
Summary of the method: as §2

[9] = qHTS of pediatric cancer cell lines to identify multiple opportunities for drug repurposing: Primary screen for MG 63 (6-TG R) cells (AID 1347105); also: nearly all actives have a fitted effect of over 50% in size; also: potency is read from the fitted curve at half-maximal effect
Summary of the method: as §1

[10] = qHTS of pediatric cancer cell lines to identify multiple opportunities for drug repurposing: Primary screen for control Hh wild type fibroblast cells (AID 1347106); also: nearly all actives have a fitted effect of over 55% in size; also: potency is read from the fitted curve at half-maximal effect
Summary of the method: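 Cells (500-1,000/well) in growth media were settled 5 h at 37 degrees C, then given compounds for 48 h. Viability was read as CellTiter-Glo luminescence. Primary runs used MIPE at 11 points (0.78 nM-46 µM) and NPC at 8 points (0.59 nM-46 µM); follow-ups used 11 points.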

[11] = qHTS of pediatric cancer cell lines to identify multiple opportunities for drug repurposing: Primary screen for SK-N-SH cells (AID 1347098); also: nearly all actives have a fitted effect of over 65% in size; also: potency is read from the fitted curve at half-maximal effect
Summary of the method: as §2

[12] = qHTS of pediatric cancer cell lines to identify multiple opportunities for drug repurposing: Primary screen for NB1643 cells (AID 1347099); also: nearly all actives have a fitted effect of over 50% in size; also: potency is read from the fitted curve at half-maximal effect
Summary of the method: as §1

[13] = qHTS of pediatric cancer cell lines to identify multiple opportunities for drug repurposing: Primary screen for OHS-50 cells (AID 1347103); also: nearly all actives have a fitted effect of over 40% in size; also: potency is read from the fitted curve at half-maximal effect
Summary of the method: as §2

[14] = qHTS of pediatric cancer cell lines to identify multiple opportunities for drug repurposing: Primary screen for Rh30 cells (AID 1347107); also: series mostly up to about 46 µM; nearly all actives have a fitted effect of over 75% in size
Summary of the method: as §2

[15] = qHTS of pediatric cancer cell lines to identify multiple opportunities for drug repurposing: Confirmatory screen for NB1643 cells (AID 1347109); also: nearly all actives have a fitted effect of over 45% in size; also: potency is read from the fitted curve at half-maximal effect
Summary of the method: as §2

[16] = qHTS of pediatric cancer cell lines to identify multiple opportunities for drug repurposing: Confirmatory screen for A673 cells (AID 1347110);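 also: cells exposed to compound for 48 h before the viability read; nearly all actives have a fitted effect of over 65% in size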; also: potency is read from the fitted curve at half-maximal effect
Summary of the method: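 qHTS titration format: primary MIPE 0.78 nM-46 µM (11 pts), NPC 0.59 nM-46 µM; confirmation 11 pts. 48 h, CTG luminescence.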

[17] = qHTS of pediatric cancer cell lines to identify multiple opportunities for drug repurposing: Confirmatory screen for BT-12 cells (AID 1347112); also: nearly all actives have a fitted effect of over 55% in size
Summary of the method: as §2

[18] = qHTS of pediatric cancer cell lines to identify multiple opportunities for drug repurposing: Confirmatory screen for LAN-5 cells (AID 1347113); also: nearly all actives have a fitted effect of over 65% in size
Summary of the method: as §2

[19] = qHTS of pediatric cancer cell lines to identify multiple opportunities for drug repurposing: Primary screen for RD cells (AID 1347104); also: nearly all actives have a fitted effect of over 55% in size; also: potency is read from the fitted curve at half-maximal effect
Summary of the method: as §1

[20] = qHTS of pediatric cancer cell lines to identify multiple opportunities for drug repurposing: Primary screen for Rh41 cells (AID 1347108); also: nearly all actives have a fitted effect of over 70% in size; also: potency is read from the fitted curve at half-maximal effect
Summary of the method: as §1

| SMILES | Potency [1] | Potency [2] | Potency [3] | Potency [4] | Potency [5] | Potency [6] | Potency [7] | Potency [8] | Potency [9] | Potency [10] | Potency [11] | Potency [12] | Potency [13] | Potency [14] | Potency [15] | Potency [16] | Potency [17] | Potency [18] | Potency [19] | Potency [20] |
| --- | --- | --- | --- | --- | --- | --- | --- | --- | --- | --- | --- | --- | --- | --- | --- | --- | --- | --- | --- | --- |
| Cc1csc(NC(=O)c2sc3nc4c(c(C(F)(F)F)c3c2N)CCC4)n1 | inactive | 8.63 µM (active) | inactive | inactive | inactive | inactive | inactive | inactive | inactive | 2.64 µM (active) | – | – | – | – | – | – | – | – | – | – |
| Nc1nc2[nH]cc(CCc3ccc(C(=O)N[C@@H](CCC(=O)O)C(=O)O)cc3)c2c(=O)[nH]1 | 0.132 µM (active) | inactive | 1.48 µM (active) | inactive | – | inactive | inactive | inactive | – | inactive | inactive | inactive | inactive | inactive | 20.8 µM (active) | 2.33 µM (active) | inactive | inactive | – | – |
| Cc1cc2c(F)c(Oc3ncnn4cc(OC[C@@H](C)O)c(C)c34)ccc2[nH]1 | 0.264 µM (active) | 27.3 µM (active) | 13.2 µM (active) | – | 18.7 µM (active) | 20.9 µM (active) | – | – | – | inactive | 24.1 µM (active) | – | 30.6 µM (active) | – | – | – | – | – | – | – |
| Cc1cc(Nc2nc(N[C@@H](C)c3ncc(F)cn3)ncc2Cl)n[nH]1 | 3.72 µM (active) | 15.3 µM (active) | 18.7 µM (active) | – | 26.4 µM (active) | – | 34.3 µM (active) | – | 11.8 µM (active) | inactive | 15.2 µM (active) | 1.32 µM (active) | 15.3 µM (active) | inactive | – | – | – | – | 16.6 µM (active) | 9.35 µM (active) |
| Cc1cccc(-c2nn(C(=S)Nc3ccccc3)cc2-c2ccnc3ccccc23)n1 | inactive | inactive | inactive | inactive | – | inactive | – | inactive | inactive | inactive | inactive | inactive | – | inactive | – | – | – | – | inactive | inactive |
| Nc1cccc(S(=O)(=O)N2CCCN(S(=O)(=O)c3ccc4c(c3)OCCO4)CC2)c1 | inactive | inactive | inactive | inactive | – | inactive | – | inactive | inactive | inactive | – | – | – | inactive | – | – | – | – | inactive | – |
| CS(=O)(=O)c1ccc(C(=O)Nc2ccc(Cl)c(-c3ccccn3)c2)c(Cl)c1 | 2.64 µM (active) | inactive | inactive | inactive | – | inactive | – | inactive | – | inactive | inactive | – | inactive | inactive | – | inactive | inactive | inactive | inactive | – |
| CCOC(=O)C1=C[C@]2(CC)CCCN3CCc4c(n1c1ccccc41)[C@@H]32 | 13.2 µM (active) | inactive | inactive | inactive | – | – | inactive | inactive | – | inactive | – | inactive | 24.3 µM (active) | inactive | – | – | – | – | – | inactive |
| COc1cc(Nc2ncc3c(n2)-c2ccc(Cl)cc2C(c2c(F)cccc2OC)=NC3)ccc1C(=O)O | 0.0743 µM (active) | inactive | 0.0332 µM (active) | – | 4.69 µM (active) | 0.0093 µM (active) | – | 20.9 µM (active) | 5.9 µM (active) | inactive | 8.57 µM (active) | 13.2 µM (active) | – | – | – | – | inactive | – | – | – |
| COc1nc(-c2ccc3c(c2)OCO3)n(-c2ccc(NC(=O)CSc3ccccc3)cc2)n1 | inactive | inactive | inactive | inactive | – | inactive | inactive | inactive | inactive | inactive | inactive | inactive | – | inactive | – | – | – | – | inactive | inactive |
| Cc1cc(C=c2sc3nc4ccccc4n3c2=O)c(C)n1-c1ccccc1 | inactive | – | inactive | inactive | – | inactive | inactive | – | inactive | inactive | inactive | – | – | – | – | – | – | – | inactive | – |
| CCC(=O)N[C@H]1CC[C@H](C(=O)N(C)c2ccc(-c3nc4ccccc4o3)cc2)C1 | 0.833 µM (active) | – | inactive | inactive | inactive | – | – | inactive | – | – | 0.961 µM (active) | 1.66 µM (active) | 19.3 µM (active) | inactive | – | – | – | – | 3.32 µM (active) | – |
| CCN(CC)CCCC(C)Nc1ccnc2cc(Cl)ccc12 (stereo not given) | 0.0372 µM (active) | – | inactive | inactive | – | – | 3.43 µM (active) | inactive | 11.8 µM (active) | inactive | – | 1.48 µM (active) | 8.63 µM (active) | inactive | inactive | inactive | inactive | inactive | 13 µM (active) and 6.62 µM (active) | inactive |
| CC(C)(N)C(=O)N[C@H](COCc1ccccc1)C(=O)N1CCC2(CC1)CN(S(C)(=O)=O)c1ccccc12 | 23.5 µM (active) | – | inactive | inactive | inactive | inactive | – | – | – | inactive | 30.4 µM (active) | 23.5 µM (active) | 27.3 µM (active) | – | – | – | – | – | 26.4 µM (active) | – |
